From PubChem BioAssay AID1851 (National Center for Advancing Translational Sciences (NCATS), 2009)
The whole screen tested about 16,000 compounds, of which about 5,100 (32%) were called active. Inconclusive results (about 25%) are left out. The list shows a part of the results. Unmarked numbers belong to inactive results. Calls come from the whole dose curve; as a rule, active = well fitted curve in the direction sought with a large enough effect; inconclusive = small, poorly fitted or top-dose-only effect, or effect the other way; inactive = no such curve, though single readings can be large or run the other way.

Target: Cytochrome P450 3A4 (Homo sapiens) (UniProt P08684)
Sequence (P08684 whole entry, looked up): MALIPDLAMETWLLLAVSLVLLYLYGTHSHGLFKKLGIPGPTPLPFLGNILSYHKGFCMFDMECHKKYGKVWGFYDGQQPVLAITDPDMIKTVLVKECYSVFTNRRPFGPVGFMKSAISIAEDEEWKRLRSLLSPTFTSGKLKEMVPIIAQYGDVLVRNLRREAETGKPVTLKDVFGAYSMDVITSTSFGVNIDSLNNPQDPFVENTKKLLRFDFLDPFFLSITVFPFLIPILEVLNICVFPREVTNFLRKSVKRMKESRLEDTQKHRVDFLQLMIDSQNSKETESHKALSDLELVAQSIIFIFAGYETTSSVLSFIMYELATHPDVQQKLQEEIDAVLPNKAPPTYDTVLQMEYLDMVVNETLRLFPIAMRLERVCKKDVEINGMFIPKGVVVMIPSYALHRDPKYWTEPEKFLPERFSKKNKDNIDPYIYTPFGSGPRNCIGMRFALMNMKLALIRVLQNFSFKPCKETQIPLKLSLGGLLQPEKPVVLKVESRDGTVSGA
Assay: Cytochrome panel assay with activity outcomes
Conditions: recombinant CYP, pro-luciferin dealkylation, luminescence, p450-cyp3a4; series mostly up to 57.1 µM
% is set by controls: 0 for no effect and ±100 for the full control effect.

| Structure (SMILES) | AC50 | activity, negative = inhibition |
| --- | --- | --- |
| CCCC[C@@H]1C[C@H]1C(NC(=O)c1ccco1)c1ccc(Cl)cc1 (some centres not stated) | 7.94 µM (active) |  |
| CC(C)CO/N=C1/C[C@@H](O)[C@@H](O)[C@@H]2[C@@H]3C(=O)N(C[C@@H]4CCCO4)C(=O)[C@H]3CC[C@H]12 |  | -0.365% [at 11.4 µM] |
| O=C(CN1CCN(S(=O)(=O)c2ccccc2)CC1)NC(=O)NCc1ccccc1 | inactive |  |
| CCCc1nnc(SCC(=O)N2CCCC(C)C2)n1CC1CCCO1 (configuration not stated) | 8.91 µM (active) |  |
| COc1ccccc1-c1cc(N(C)Cc2ccco2)ncn1 | inactive |  |
| O=S(=O)(c1ccccc1)N1CN2CN(C1)CN(S(=O)(=O)c1ccccc1)C2 |  | -1.65% [at 11.4 µM] |
| O=C(CCS(=O)(=O)c1cccc2nsnc12)NC1CCCCC1 | 5.01 µM (active) |  |
| CCN(CC)S(=O)(=O)c1ccc2c(c1)nc(SCC(=O)N1CCOCC1)n2-c1ccccc1OC | 3.98 µM (active) |  |
| CN(C)c1ccc(-c2nc(Nc3ccncc3)c3ccccc3n2)cc1 | 7.94 µM (active) |  |
| CC(C)NC(=O)N1CCCC2(CCN(S(=O)(=O)c3ccccc3)CC2)C1 | 7.94 µM (active) |  |
| C[C@@H]1C[C@H](OC(=O)[C@@H](O)c2ccccc2)CC(C)(C)N1C |  | -14.4% [at 25.6 µM] |
| Oc1c(Br)cc(CN(Cc2cc(Br)c(O)c(Br)c2)C2CCCCC2)cc1Br |  | -9.71% [at 11.4 µM] |
| COCC(=O)Oc1c(S(=O)(=O)c2ccc(C)cc2)c(C)nn1-c1ccccc1 | inactive |  |
| CCC(=O)Nc1nnc(C(C)(C)C)s1 | inactive |  |
| O=C(NC1CCCc2ccccc21)C1CCN(S(=O)(=O)N2CCCCCC2)CC1 (configuration not stated) | 7.94 µM (active) |  |
| O=C(Nc1nn[nH]n1)c1nc(-c2ccccc2)cc(=O)[nH]1 |  | -3.85% [at 11.4 µM] |
| O=C(O)c1ccccc1C1c2ccccc2Oc2ccccc21 |  | 26.1% [at 11.4 µM] |
| Cc1cccc2c(SCC(=O)NCC3CCCO3)nc(-c3ccc(F)cc3)nc12 (configuration not stated) | inactive |  |
| Cc1cccc(CNc2cc(-c3ccccc3Cl)ncn2)c1 | 15.8 µM (active) |  |
| CS(=O)(=O)N1CCC2(CCN(C(=O)Nc3cccc(C#N)c3)CC2)CC1 | inactive |  |
| CC(=O)NNC(=O)CCC(=O)Nc1ccccc1 |  | 6.14% [at 2.29 µM] |
| CCC(=O)[C@@H](c1ccccc1)c1ccccn1 |  | -1.45% [at 11.4 µM] |
| c1ccc2nc(C3=NCCN3)cnc2c1 | inactive |  |
| CCO[P@]1(=O)OC[C@@H]2O[C@H](n3cnc4c(N)ncnc43)[C@H](O)[C@@H]2O1 |  | 7.34% [at 11.4 µM] |
| O=C1C=CC(=Nc2cccc3c(N=C4C=CC(=O)O4)cccc23)O1 |  | -24.5% [at 11.4 µM] |

| Structure (SMILES) | AC50 | activity, negative = inhibition |
| --- | --- | --- |
| O=C(Oc1oc(-c2ccco2)nc1C=Nc1ccc(Cl)cc1)c1ccco1 | inactive |  |
| COc1cnc(-c2ccccc2)nc1Oc1cccc(C)c1 | inactive |  |
| Cn1c(SCC(=O)N/N=C/C=C\c2ccco2)nc2ccccc21 |  | 9.61% [at 2.29 µM] |
| Cc1ccc2c(c1)-c1c(cnn1CC(=O)O)CO2 | inactive |  |
| Cc1ccc(N(C(C)C(=O)Nc2cc(Cl)ccc2Oc2ccccc2)S(C)(=O)=O)cc1 (configuration not stated) | 4.47 µM (active) |  |
| CC(C)NC[C@H](O)COc1cccc2ccccc12 | inactive |  |
| O=[N+]([O-])c1ccccc1N/N=C/c1c[nH]c2ccccc12 | 25.1 µM (active) |  |
| COC(=O)[C@@]1(Cc2ccccc2)[C@H]2c3cc(C(=O)N4CCCC4)n(Cc4ccc(OC)c(OC)c4)c3C[C@H]2CN1C(=O)c1ccccc1 | 1.26 µM (active) |  |
| COC(=O)CSC(C(=O)Nc1ccc(C)c(C)c1)c1ccccc1 (configuration not stated) | 3.98 µM (active) |  |
| COc1cccc(-c2cc(=O)c3ccccc3o2)c1N | 7.94 µM (active) |  |
| Cn1c(=O)c(-c2cccc(Cl)c2)nc2cncnc21 | inactive |  |
| COC(=O)c1sccc1NC(=O)CSc1ccccc1NS(=O)(=O)c1ccc(Cl)cc1 | 3.55 µM (active) |  |
| NC(=O)/C(=N\O)c1ccccc1 | inactive |  |
| CN(C)c1ccc(-c2nc(-n3ccnc3)c3ccccc3n2)cc1 | 0.631 µM (active) |  |
| COc1cc(NC(=O)COC(=O)c2nc3nc(C)cc(C)n3n2)cc(OC)c1 |  | 20% [at 2.29 µM] |
| COc1ccccc1-c1nccc(NC2CCNCC2)n1 | inactive |  |
| C[C@@H](NC(=O)/C(C#N)=C/c1ccc(O)c(O)c1)c1ccccc1 | 15.8 µM (active) |  |
| CC(=O)c1ccc(-n2c(CCC(=O)O)ccc2-c2cccs2)cc1 | inactive |  |
| O=C(ON=C1CCN(S(=O)(=O)c2ccccc2)CC1)c1ccccc1 | inactive |  |
| Clc1ccccc1CSc1nnc(/C=C/c2ccccc2)o1 | inactive |  |
| COc1ccc2c(CC(=O)NCC3CCC(C(=O)O)CC3)cc(=O)oc2c1 (configuration not stated) | inactive |  |
| CCn1c(SCC(=O)Nc2sc3c(c2C(N)=O)CCC(C)C3)nnc1-c1ccco1 (configuration not stated) | 7.08 µM (active) |  |
| COc1ccc(Cc2nnc(NC(=O)Cn3cnc4c3c(=O)n(C)c(=O)n4C)s2)cc1OC |  | 4.73% [at 2.29 µM] |
| O=C(O)c1ccc(Sc2nnnn2-c2ccccc2)c([N+](=O)[O-])c1 |  | -2.88% [at 11.4 µM] |
| O=S(=O)(c1ccc(Cl)s1)N1CCc2ccccc2C1 | inactive |  |

| Structure (SMILES) | AC50 | activity, negative = inhibition |
| --- | --- | --- |
| Cc1ccc(C(=O)N/N=C/c2sc(=O)n(Cc3cccc(C(=O)O)c3)c2Cl)cc1 | inactive |  |
| O=C(Nc1cccc(F)c1)N1CC[C@@]2(CCCN(S(=O)(=O)c3ccccc3)C2)C1 | 25.1 µM (active) |  |
| NCCCc1c(-c2ccccc2)nc(N)[nH]c1=O |  | 1.03% [at 11.4 µM] |
| O=C1Nc2ccccc2Nc2ncccc21 | inactive |  |
| COc1ccc(-c2nnc3n2N=C(C)CS3)cc1 | inactive |  |
| N#C/C(=C\Nc1ccccn1)C(=O)C1CC1 |  | -9.43% [at 11.4 µM] |
| Cc1ccc(-n2ccc(=O)c(-c3ccnc(SCc4cccc(Cl)c4)n3)n2)cc1 | 8.91 µM (active) |  |
| COc1ccccc1NC(=O)CN1CCN(CC(=O)Nc2ccc(OCc3ccccc3)cc2)CC1 | inactive |  |
| COc1cccc(Nc2ncc3nc(C)c(=O)n(CCC#N)c3n2)c1 | 12.6 µM (active) |  |
| COC1=C(OC)C(=O)c2ccccc2C1=O | 20 µM (active) |  |
| Cc1sc(=NC(=O)c2ccco2)n(C)c1-c1ccc(F)cc1 | inactive |  |
| O=c1cnc2cnc(OCc3ccccc3)nc2n1Cc1ccc(F)cc1 | 5.01 µM (active) |  |
| O=C(NCCCn1ccnc1)c1ccc(Br)c(S(=O)(=O)N2CCOCC2)c1 | 2 µM (active) |  |
| COc1ccc(/C(O)=C2/C(=O)C(=O)N(CCN3CCOCC3)C2c2ccc(C)cc2)cc1 (configuration not stated) | inactive |  |
| O=C(N/N=C/C1C(c2ccccc2)C1(Cl)Cl)c1cccc(Br)c1 (configuration not stated) | 12.6 µM (active) |  |
| CN[C@H](CC(=O)O)C(=O)O | inactive |  |
| CCC[C@@H]1C[C@@]1(CCC)C(NC(=O)c1cccs1)c1ccc(Cl)cc1 (some centres not stated) | 6.31 µM (active) |  |
| Cc1cc2nc(CCN(C(=S)NCC(C)C)C3CCCC3)[nH]c2cc1C | 17.8 µM (active) |  |
| COc1ccccc1CNC(=O)C1CCN(S(=O)(=O)N2CC(C)CC(C)C2)CC1 (configuration not stated) | 11.2 µM (active) |  |
| CN1CCN(CCC=C2c3ccccc3Sc3ccc(S(=O)(=O)N(C)C)cc32)CC1 | 12.6 µM (active) |  |
| CC(C)CC(c1nnnn1C(C)C)N1CCN(c2ccccc2)CC1 (configuration not stated) | 3.98 µM (active) |  |
| CC(=O)Nc1ccc(S(=O)(=O)c2ccc(N)cc2)cc1 |  | -19.3% [at 11.4 µM] |
| CCCc1c(-c2ccc(O)cc2)nn(-c2ccc(O)cc2)c1-c1ccc(O)cc1 | 2.51 µM (active) |  |
| Cc1cccc(CNc2ncnc3ccc(-c4c(C)noc4C)cc23)c1 | 0.794 µM (active) |  |
| CCN(CC)C(=O)CSc1nnc(-c2cc3ccccc3cc2O)n1CC | 7.94 µM (active) |  |

| Structure (SMILES) | AC50 | activity, negative = inhibition |
| --- | --- | --- |
| C#CCCCO/N=C1/C[C@@H](O)[C@@H](O)[C@@H]2[C@H]3C(=O)N(c4ccc(F)cc4F)C(=O)[C@@H]3CC[C@H]12 | 3.98 µM (active) |  |
| C#C[C@H](N)CCC(=O)O | inactive |  |
| CC(=O)N1CCC2(CCCN(c3ccccn3)C2)CC1 | inactive |  |
| CC(=O)c1cc2c(cc1NC(=O)CCCC(=O)O)OCO2 | inactive |  |
| NS(=O)(=O)c1ccc(CCNC(=O)C2CCCN2C(=O)OCc2ccccc2)cc1 (configuration not stated) | 12.6 µM (active) |  |
| CCCCNC(=O)NS(=O)(=O)c1cnccc1Sc1ccc(Cl)cc1 |  | -25.5% [at 2.29 µM] |
| O=C(/C=C/c1ccc(Cl)cc1)NCCN1CCOCC1 | inactive |  |
| COc1cccc(Cn2nnc3c(=O)[nH]c(C4CCCN(C(=O)c5ccccc5Cl)C4)nc32)c1 (configuration not stated) | 2 µM (active) |  |
| CN(C)c1ccc(NC(=O)CSc2nc(N)c(C(=O)Nc3ccc(N(C)C)cc3)s2)cc1 | 4.47 µM (active) |  |
| Cc1ccccc1NC(=O)Cn1cnc2c1c(=O)n(C)c(=O)n2C | inactive |  |
| CCOc1c2ccc(C(=O)NCCc3cccs3)cc2nn1CC |  | -0.473% [at 2.29 µM] |
| CN1CCN(c2cc(-c3ccccc3C(F)(F)F)ncn2)CC1 | inactive |  |
| CC(C)(C)c1ccc(C(=O)NCc2ccc(Cl)cc2)cc1 | inactive |  |
| NNC(=O)CCSc1ccccc1 | 3.98 µM (active) |  |
| CN(C)CCCNC(=O)CCc1nc2ccccc2c(=O)[nH]1 | inactive |  |
| Cc1nn(-c2ccc(F)cc2)c(C)c1NS(=O)(=O)c1ccc2ccccc2c1 | 4.47 µM (active) |  |
| COc1ccc2[nH]cc(CCNc3cc(-c4cccc(C#N)c4)ncn3)c2c1 | 3.98 µM (active) |  |
| O=C(COc1ccc([N+](=O)[O-])cc1)NCc1ccccc1 | inactive |  |
| CC(C)C(=O)NC(=S)Nc1ccccc1C(=O)Nc1ccccc1 |  | 11.2% [at 2.29 µM] |
| CN(C)CCCO[C@H]1[C@@H]2OC(C)(C)O[C@@H]2O[C@@H]1[C@H](O)CO | inactive |  |
| COCCCNC(=O)/C=C/c1cccc(Cl)c1 | inactive |  |
| COc1ccc(NC(=O)c2ccc(-c3ccc(-c4noc(C)n4)cc3C)cc2)cc1N1CCN(C)CC1 | inactive |  |
